Laboratory results as given in PubChem BioAssay (NCI).
This is part of a sample that, as a whole, favours compounds with a hit. Of some 83,000 tested, about 20% had one in any assay.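 Growth was measured after 48 h exposure to one concentration of compound in 96-well plates. Values under 10 count as active.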 Unmarked numbers belong to inactive results. Activity calls are given as the source filed them.

These compounds were tested on SR leukemia (assay: NCI-60 one-dose screen, 48 h (100 = growth as untreated, 0 = no growth, -100 = all killed)). Details: 10 µM unless noted.

Row | SMILES | growth
1 | O=S(=O)(NCCNc1nccc(-c2c(-c3ccc(F)c(O)c3)nc3occn23)n1)c1ccccc1 | 20.2%
2 | Cc1ccc2[nH]c(=O)cc(-n3nncc3COc3ccc(C=O)cc3)c2c1 | 102%
3 | Brc1ccc(C2CC(c3cccc(Nc4ccncc4)c3)=NN2c2ccccc2)cc1 (stereo not drawn) | 4.53% (active)
4 | COc1cc(NCC(O)CN(CC(C)C)C2CCCC2)c2ncccc2c1 (stereo not drawn) | 80.1%
5 | CC(=O)OCCCCCNc1ccccc1 | 88.4%
6 | CN1CCN(CC#CCNC(=O)[C@]23CCC(C)(C)C[C@H]2C2=CC[C@@H]4[C@@]5(C)Cc6c([nH]c7ccccc67)C(C)(C)[C@@H]5CC[C@@]4(C)[C@]2(C)CC3)CC1 | -2.18% (active)
7 | COc1c(Cl)cc(Cl)c2ccc(C=C3C(=O)N(C)C(=O)N(C)C3=O)nc12 | 93.2%
8 | Nc1c(C(=O)Nc2ccc(Cl)cc2)cc(-c2nc3ccccc3s2)c(=O)n1NS(=O)(=O)c1ccc(Cl)cc1 | 95.2%
9 | COc1ccc(C(=O)c2cc3c(N)c(C(=O)Nc4cccc(Br)c4C)sc3nc2C)cc1 | -21.4% (active)
10 | CCN(CC)S(=O)(=O)c1cccc([N+](=O)[O-])c1 | 103%
11 | CCc1c(Nc2ccc(C)cc2)nc(N)[nH]c1=O | 87.9%
12 | CN1CCN(c2cc(F)c(NC3=C(Cl)C(=O)c4ncccc4C3=O)c(F)c2)CC1 | -0.813% (active)
13 | Cn1c(COC(=O)NCCn2ccnc2)nc2c(N3CCOCC3)nc(-c3ccccc3)nc21 | 1.63% (active)
14 | COc1cc(CNC(=O)CCCCC[P+](c2ccccc2)(c2ccccc2)c2ccccc2)c(OC)c2c1OCO2 | 22.9%
15 | CC(=O)OCC(=O)[C@@]1(O)CC[C@H]2[C@@H]3CC(=C(Br)Br)C4=CC(=O)CC[C@]4(C)[C@H]3C(=O)C[C@@]21C | 115%
16 | O=C1CCCCCCCCC(O)C(O)CCCC(c2cccs2)O1 (stereo not drawn) | -12.3% (active)
17 | COC(=O)C1=C(C(=O)ONCCN(C)C)C2C=CC1(C(Cc1ccccc1)Nc1ccc(F)cc1)O2 (stereo not drawn) | 10.7%
18 | CS(=O)(=O)c1ccc(-c2cc3c(oc2=O)-c2ccccc2OC3O)cc1 (stereo not drawn) | 103%
19 | Clc1ccc(C2CC(c3cccc(Nc4ccncc4)c3)=NN2c2ccc(Cl)cc2)cc1 (stereo not drawn) | 2.85% (active)

Row | SMILES | growth
20 | CCN(CC)CCCCCCNc1cc(OC)cc2cccnc12 | -51.2% (active)
21 | Clc1cc(Cl)cc(N2N=C(c3cccc(Nc4ccncc4)c3)CC2c2ccc3c(c2)OCO3)c1 (stereo not drawn) | 2.87% (active)
22 | CC(=O)N1N=C(c2cccc(Nc3ccncc3)c2)CC1c1ccc2c(c1)OCO2 (stereo not drawn) | 31.5%
23 | COc1cc(/C=C/C(=O)c2c(C)oc3nc[nH]c(=O)c23)ccc1O | 126%
24 | Cc1ccc(C2C3CC4CCCCC4N3[C@@]3(C(=O)Nc4cc(Cl)ccc43)C2C(=O)c2nc3ccccc3[nH]2)cc1 (stereo partly drawn) | 21.2%
25 | CCCCCOc1ccc(/C=N/Nc2cc(C)nc3ccc(Br)cc23)cc1 | -9.53% (active)
26 | C=C1C(=O)O[C@H]2[C@H]1CC/C(COC(=O)/C=C/c1c[nH]c3ccccc13)=C\CC[C@@]1(C)O[C@@H]21 | -19.7% (active)
27 | CCCCCN1C=C/C(=C\C(=O)N(C)c2ccc(Br)cc2)c2ccccc21 | 90.5%
28 | COc1cc2nc(-c3ccc(C(F)(F)F)cc3)cc(OCCN3CCC(O)CC3)c2cc1OC | 35.4%
29 | COc1cccc(-c2nc3occn3c2-c2ccnc(NCCCNS(=O)(=O)c3cccc(F)c3)n2)c1 | 107%
30 | COc1ccc(C(=O)c2cc3c(N)c(C(=O)Nc4cccc5ccccc45)sc3nc2C)cc1 | -11.9% (active)
31 | CCCCCCCCCCN=C(N)N=C(N)N | 37.8%
32 | CN1CCN(Cc2ccc(NC(=O)c3cncc(C#Cc4cnccc4C(F)(F)F)c3)cc2C(F)(F)F)CC1 | 37.3%
33 | C=C(C)[C@@H]1CC[C@]2(CO)CC[C@]3(C)[C@H](CC[C@@H]4[C@@]5(C)CCCNC(C)(C)[C@@H]5CC[C@]43C)[C@@H]12 | -40.4% (active)
34 | O=S(=O)(NCCNc1nccc(-c2c(-c3cccc(F)c3)nc3occn23)n1)c1cccc2ccccc12 | 41.6%
35 | CC(=O)N1c2ccccc2NC2=C(C(=O)N(C)C2(C)C)C1C (stereo not drawn) | 16.7%
36 | O=C(Nc1ccc(F)cc1)c1c(NC(=O)C(F)(F)F)sc2c1CCCCC2 | 2.35% (active)
37 | O=C1Nc2c(ccc(Cl)c2Cl)/C1=C/c1ccc([N+](=O)[O-])cc1 | 69.7%
38 | COc1ccc(-c2nc(N/N=C/c3ccco3)nc(N3CCOCC3)c2C#N)cc1 | 60.2%
